From PubChem BioAssay AID463173 (ICCB-Longwood Screening Facility, Harvard Medical School, 2010) come the findings set out here.

The whole screen tested about 52,000 compounds, of which about 4,300 (8.3%) were called active. Rule as the data show it: active = survival mostly below about 52% (no sharp cut-off); inactive = mostly above about 56%. For the sample, actives were picked, then their nearest neighbours and some compounds at random.

For this experiment, the system named is DeltatarO mutant. Nature of the experiment: S. aureus survival, RN4220 and DeltatarO strains – OD600, teichoic acid synthesis inhibitors, primary screen (AID 463173). The conditions noted are these: S. aureus RN4220 wild type/DeltatarO growth, OD600, 18 h, active compounds read low, screened at 18.75 µg/mL (by protocol).
Turning to `CC(=O)c1c(C)oc2ccc(N(C(=O)Oc3ccccc3)S(=O)(=O)c3ccc(Cl)cc3)cc12`, the survival was 75% (inactive).

Take `COc1ccc(CCNC(=O)c2cc(=O)c3ccc(C)cc3o2)cc1OC`: the survival was 62% (inactive). The result for `COc1ccccc1N1CCN(C(c2ccc(Cl)cc2)c2nnc(-c3cccc(F)c3)o2)CC1` (stereo unspecified) reads 62% (inactive); that for `Cc1ccccc1N(C)S(=O)(=O)c1nnc(NC(=O)C(C)C)s1`, 69% (inactive).

As to `CCc1ccc(CN2CCC(C(=O)N(C)CCc3ccc(OC)c(OC)c3)CC2)cc1`, the survival is 81% (inactive). The value for `Cc1ccc(CSc2nc(N)cc(N)n2)cc1` was 114% (inactive). `CC(C)Nc1nc(Cl)nc(NCCO)n1`: the survival was 110% (inactive). `COc1cc(C2c3c(-c4c(C)cc(C)cc4O)n[nH]c3C(=O)N2CCCOC(C)C)cc(OC)c1OC` (stereo unspecified): the survival is 86% (inactive). As to `CCCOc1ccc(C(=O)N2CCC(c3nc4ccccc4s3)CC2)cc1`, the survival was 36% (active). With `Cc1ccc2c(=O)cc(C(=O)Nc3sc4c(c3C(=O)NCc3ccco3)CCC4)oc2c1`, the survival is 78% (inactive).

On to `CC(=O)c1cccc(NC(=O)Cn2cnc3c2c(=O)n(C)c(=O)n3C)c1`, for which the survival was 44% (active). The result for `Cc1ccc(-c2nn(CC(=O)NCc3ccccc3)c3c2cnc2ccc(F)cc23)cc1C` reads 75% (inactive); that for `COc1ccc(CN(C(=O)Nc2cccc(Cl)c2)c2ccccn2)cc1OC`, 92% (inactive); that for `CCn1c(CN2CCCCC2)nc2cc(NC(=O)COc3cc(C)ccc3C(C)C)ccc21`, 73% (inactive). Consider `COc1ccc(OC)c(-c2cc(C(=O)Nc3cccc(Cl)c3C)no2)c1`, for which the survival was 2% (active). For `CCSc1nnc(CNc2ccc(F)cc2)n1CC1CCCO1` (stereo unspecified), the survival is 91% (inactive).

For the compound `CC1CCN(C(=O)CSc2c3c(nc4ccc(Cl)cc24)CCCC3)CC1`, the survival was 0% (active). Regarding `COc1ccc(S(=O)(=O)N2CCC(Oc3ccc(-n4cnnn4)cc3)CC2)cc1OC`, the survival was 77% (inactive). Regarding `CC(=O)Nc1cc(OC(C)=O)c2nonc2c1OC(C)=O`, the survival is 29% (active).

`COc1ccc(C(=O)Nc2nc3ccccc3n2CCOc2ccc(Cl)cc2)cc1`: the survival is -5% (active). On to `CCC(C)NC(=O)C1CCCN(S(=O)(=O)c2ccc(C)c(Cl)c2)C1` (stereo unspecified), for which the survival was 94% (inactive). The result for `O=C(Nc1ccc(F)cc1)N1CCCC(c2nc3c(nnn3Cc3ccccc3Cl)c(=O)[nH]2)C1` (stereo unspecified) reads 88% (inactive); that for `O=C(CSc1nnc2scc(-c3ccc(Cl)cc3)n12)Nc1ccc(F)cc1`, 57% (inactive). As for `COc1ccc(N2CCN(c3csc4ccccc4c3=O)CC2)cc1`, the survival was 81% (inactive). The value for `CCSc1ncc(Cl)c(C(=O)N(Cc2ccc(N(C)C)cc2)Cc2ccco2)n1` was 104% (inactive). For `Cc1ccc(C(C)C)c(OCCn2cc(C(=O)c3ccco3)c3ccccc32)c1`, the survival is 35% (active). The value for `COc1ccccc1NC(=O)CSc1oc(-c2cccs2)nc1S(=O)(=O)c1ccc(Br)cc1` was 68% (inactive); that for `Cc1ccc(C)c(N2CCN(C(=O)CCc3nnc4n(C)c(=O)c5ccccc5n34)CC2)c1` was 95% (inactive); that for `N#C/C(=C/c1ccc(-c2cccc(C(F)(F)F)c2)o1)C(=O)OC1CCCCC1` was 82% (inactive).

As to `COc1ccc(-c2cn3nc(N4CCCC(C(=O)Nc5cc(C)cc(C)c5)C4)sc3n2)cc1` (stereo unspecified), the survival was 75% (inactive). As to `Cc1ccc(NC(=O)N2CC3CCCN3c3ccccc32)c(C)c1` (stereo unspecified), the survival was 86% (inactive). Turning to `COc1ccc(-c2nc(CN3CCC(C(=O)NCCCN4CCN(c5ccccc5F)CC4)CC3)c(C)o2)cc1OC`, the survival was 70% (inactive). As to `CCn1cc2c(n1)-c1c(oc(C(=O)Nc3cccc(C)c3C)c1C)CC2`, the survival was 95% (inactive).

Take `COc1ccc(-c2nnc(SCC(=O)Nc3ccc(Cl)cc3)s2)cc1`: the survival is 84% (inactive). The result for `CCOC(=O)c1cnc2c(ccc3ccccc32)c1Nc1cccc(Cl)c1` reads 14% (active). As for `Cc1ccc(CNC(=O)c2nnn(Cc3ccc(F)cc3)c2N)cc1`, the survival is 91% (inactive). With `COc1ccc(CCN2C(=O)CN(C3CCCCCC3)C(=O)C2c2ccc(OC(C)C)c(OC)c2)cc1OC` (stereo unspecified), the survival is 89% (inactive).

Consider `CCc1ccc2oc(C(=O)N(Cc3ccc(N(C)C)cc3)Cc3ccco3)c(C)c2c1`, for which the survival was 71% (inactive).

With `CC1=C(C(=O)Nc2cccc(Cl)c2C)C2(CCCCCC2)OC1=O`, the survival was 0% (active). As to `Cc1cc(C)c(C#N)c(NC2CCCCC2)n1`, the survival was 87% (inactive). For `CC1=C(C)C(=O)N(c2ccccn2)C1=O`, the survival is 93% (inactive). The value for `Cc1ccc(-c2nc3c(c(SCC(=O)Nc4ccccc4Cl)n2)Cc2c(CO)cnc(C)c2O3)cc1` was 46% (active); that for `Cc1ccc(CNC(=O)CSc2nc(=O)[nH]c3c2CCCC3)cc1` was 76% (inactive); that for `COc1cc(NC(=O)Cn2c(=O)n(C(C)C)c(=O)c3oc4ccccc4c32)cc(OC)c1` was 47% (active). With `O=C(NC1CCCCCC1)c1ccc2c(c1)sc1nc(-c3ccccc3)cn12`, the survival is 55% (inactive). For `CCOC(=O)c1ccc(N2C(=O)c3n[nH]c(-c4cccs4)c3C2c2ccc(C(C)C)cc2)cc1` (stereo unspecified), the survival was 104% (inactive). For the compound `COc1ccc(-c2nc3ccccc3o2)cc1NC(=O)CSc1ccc(Cl)cc1`, the survival is 72% (inactive). With `CC1CCCCN1C(=O)CSc1nc(-c2ccccc2)no1` (stereo unspecified), the survival is 83% (inactive).

For `Cc1ccccc1C(=O)Nc1cccc(C(=O)OCc2cc(=O)n3c4c(sc3n2)CCCC4)c1`, the survival is 46% (active).

For the compound `CCCOc1ccccc1C(=O)N1CCC(c2nc3ccccc3s2)CC1`, the survival was 63% (inactive). The value for `CCOc1ccc(-c2nc(Cn3ccn4nc(-c5ccc(OCC)c(Cl)c5)cc4c3=O)c(C)o2)cc1` was 96% (inactive).

As to `COc1ccc(Nc2ncnc3c2cnn3C)c(OC)c1`, the survival was 89% (inactive). `O=C1Nc2ccc(S(=O)(=O)Nc3ccccc3O)c3cccc1c23`: the survival was 62% (inactive). `O=C(O)c1ccccc1NC(=O)N1c2ccccc2Sc2ccccc21`: the survival is 40% (active). Turning to `CC(C)Cn1cc(NC(=O)NCc2ccccc2)c2ccccc2c1=O`, the survival was 74% (inactive). The value for `O=C(COc1ccccc1Cl)NCC1(N2CCOCC2)CCCCC1` was 106% (inactive); that for `CCc1nc2sc3c(N4CCC(C)CC4)ncnc3c2c2c1CCCC2` was 134% (inactive). Turning to `Cc1cc(C(=O)OC(C)C)ccc1-c1ccc(C=C(C#N)C#N)o1`, the survival was 104% (inactive). Take `CCc1ccc(CNC(=O)C2CCN(C(=O)c3ccc(-n4c(C)cc5ccccc54)s3)CC2)cc1`: the survival was 70% (inactive).

Regarding `COC(=O)CN1C(=O)C(C)(C)c2cc(S(=O)(=O)Nc3ccc(Br)cc3F)ccc21`, the survival was 90% (inactive). Consider `Cc1nc(SCC(=O)N2c3ccccc3CCc3ccccc32)n[nH]1`, for which the survival is 102% (inactive).
